# ATXN2 expr inh: inhibitors of ATXN2 expression; HEK-293 ATXN2-luciferase reporter, luminescence, 24 h; AID 1745845; actives 0.72% (n = 360,000); Potency, µM (top dose mostly 57 µM), for inactives: top-dose activity change, negative = inhibition, usual class: inhibitors; further: on the % scale 0 is the no-effect control and ±100 the full control effect; nearly all actives have a fitted effect of over 55% in size
#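 ATXN2-luciferase reporter cells (luciferase flanked by upstream and downstream ATXN2 gene portions) were treated 24 h at 37 °C with compounds at up to 57 uM. SteadyGlo luminescence gave expression; GF-AFC fluorescence gave viability.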
# HepG2 viability: HepG2 cytotoxicity, counter-screen for TGF-b inhibitors; Potency, µM (series often up to 46.1 µM), for the others: top-dose activity change, negative = cytotoxicity, usual class: cytotoxic; actives 0.76% (n = 410,000); HepG2 CAGA-GFP viability, ATP luminescence, 18 h
#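 CellTiter-Glo luminescence gave cytotoxicity after 18 hours at 37 degrees C. The cells were HepG2 CAGA-GFP in 1% FBS DMEM, stimulated with 500 pg/mL TGF-beta after compound addition. %Activity was normalised to no-cell wells (complete cell-killing) and DMSO (no toxicity), and curves were fitted and classified.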
# ATXN viability: reduces viability in counter-screen for ATXN expression inhibitors; S2 cells (HEK-293 line with an ATXN2-luciferase reporter) viability, CellTiter-Fluor protease fluorescence, 24 h; Potency, µM (highest dose often 56.7 µM), most hits filed as cytotoxic; actives 0.49% (n = 400,000); further: nearly all actives have a fitted effect of over 40% in size
# TGFb inhibitor: inhibitors of TGF-b signaling; Potency, µM (titrated, usually from 46.1 µM), inactives show at the top dose activity, negative = inhibition, hits mostly inhibitors; HepG2 CAGA-GFP TGF-b/SMAD3 reporter, GFP fluorescence, 18 h; TGF-beta stimulated, 500 pg/mL final; actives 1.2% (n = 410,000); AID 588855; further: on the % scale 0 is the no-effect control and ±100 the full control effect; nearly all actives have a fitted effect of over 65% in size
#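 Smad-responsive CAGA-GFP expression was quantified in HEPG2 cells exposed to compounds and 500 pg/mL final TGF-beta for 18 h at 37 degrees C; unstimulated wells defined full inhibition.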
# HT1080-NT tox: kills 2HG-producing HT-1080-NT fibrosarcoma cells | HT-1080-NT fibrosarcoma viability, CellTiter-Glo ATP luminescence, 48 h | Potency, µM (highest dose often 46.1 µM), for the others: top-dose activity, negative = less viability, hits mostly cytotoxic | actives 1.6% (n = 360,000);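 further: NT is the 2HG producing partner of a matched IDH1 knockdown line; 0% = DMSO-treated cells and -100% = media-only wells without cells; nearly all actives have a fitted effect of over 55% in size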
#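 Luminescent CellTiter-Glo readout after 48 hours of compound exposure at 37 degrees C defined viability of HT-1080-NT cells. Activity was normalized to DMSO wells and cell-free media wells; concentration-response curves were fitted and assigned curve classes.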
# HT1080 IDH1KD tx: HT-1080 IDH1 knockdown cell toxicity (counter line) | HT-1080 IDH1 knockdown viability, ATP luminescence, 48 h | Potency, µM (top dose mostly 46.1 µM), for the others: at the top dose activity, negative = toxicity, usual class: cytotoxic | actives 2% (n = 360,000);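 further: 0% = DMSO wells and -100% = cell-free medium wells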
#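 Cytotoxicity counter-line: IDH1KD HT-1080, 48 h, CellTiter-Glo. Curves classed by r2, magnitude and activity.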
# * marks the source's active call; other numbers are inactive results; i = inactive; ? = inconclusive; / = no result shown; [ ] = dose if it differs, or a comment. Rows were chosen to be rich in hits. Some 3.8% of all compounds tested hit in one or more screens of this group. The call rests on the fitted dose curve; in most records, active means well fitted curve in the direction sought with a large enough effect; inconclusive means small, poorly fitted or top-dose-only effect, or another doubt; inactive means no such curve, though single readings can be large; an effect the other way counts as inactive or inconclusive. Potency means the concentration at half of the fitted maximal effect.
SMILES,ATXN2 expr inh,HepG2 viability,ATXN viability,TGFb inhibitor,HT1080-NT tox,HT1080 IDH1KD tx
Cc1nc(-c2ccc(C(=O)Nc3ccccc3F)cc2)cs1,-3.0%[11.3 µM],-61.1%,i,2.5%,11.6µM*,20.6µM*
CC(C)(C)NC(=O)C(c1ccc(-c2ccccc2)cc1)n1c(=O)c(-c2cc3ccccc3[nH]2)nc2ccccc21 (stereo unspecified),/,/,/,/,1.8%,-15.9%
COc1ccccc1OCCCN1CCC(C(O)(c2ccccc2)c2ccccc2)CC1,?,/,?,/,20.6µM*,16.4µM*
CCCC1=Nc2cc(C(=O)NC3CCCC3)ccc2Sc2ccc(C)cc21,/,-0.8%,/,0.794µM*,/,/
O=S(=O)(c1ccccc1)N1N=C(c2cccs2)CC1c1cccc(O)c1 (stereo unspecified),3.5%,-11.1%,i,-28.6%,-18.1%,-9.7%
CN(C)CCNc1ccc(CO)c2sc3ccc(O)cc3c(=O)c12,2.67µM*,-23.5%,18.9µM*,14.1µM*,?,16.4µM*
COc1ccc(NS(=O)(=O)c2ccc(C(=O)N3CCCCCC3)cc2)cc1,?,5.9%,?,?,18.4µM*,-10.1%
COc1ccc(C)cc1NC(=O)CNC(c1ccccc1)c1ccc(C)cc1 (stereo unspecified),0.2%,-11.4%,i,?,?,5.17µM*
CCOc1ccccc1NC(=O)Nc1cc2c(cc1N1CCCCC1)n(CC)c(=O)n2CC,-33.2%,-11.1%,?,3.5%,/,/
O=C(Nc1ccc(Cl)cc1C(F)(F)F)c1cc(S(=O)(=O)N2CCOCC2)ccc1F,-2.9%,-11.7%,i,3.5%,/,/
CCOc1ccccc1NS(=O)(=O)c1cnc(N)nc1,/,1.0%,/,-1.4%,/,/
Cc1ccc(S(=O)(=O)N2[C@@H](c3ccccc3)C(C(=O)O)=CC[C@H]2c2ccc(C(C)C)cc2)cc1,2.4%,-30.9%,i,15.8µM*,-9.2%,0.1%
COc1cccc(/C=C/c2nc3ccccc3nc2/C=C/c2cccc(OC)c2OC)c1OC,/,-18.5%,/,25.0%,/,/
N#Cc1cccnc1N1CCN(C(=O)c2cccc3c2C(=O)c2ccc(-c4ccc(Cl)c(C(F)(F)F)c4)cc2S3(=O)=O)CC1,7.1%,5.4%,i,0.8%,9.3%,1.1%
COc1ccccc1-c1cn[nH]c1-c1ccc(OCc2ccc(F)cc2)cc1O,-14.5%,-34.8%,i,?,?,?
Cc1ccc(-c2cc(C(F)(F)F)n3nc(C(=O)Nc4ccc(Cl)c(C(F)(F)F)c4)cc3n2)cc1,-0.9%,-2.7%,i,-0.1%,/,/
COCCN1Cc2cccc(C(=O)Nc3ccc(C)cc3C)c2C1=O,-7.7%,-7.0%,?,-30.3%,/,/
COc1cc(CN(C(=O)COc2ccccc2Cl)c2ccccn2)cc(OC)c1OC,6.8%,-10.7%,i,-11.7%,/,/
COC(=O)C1CCN(Cc2ccc3c(c2)CN(C(=O)c2cc(C)nc(C)n2)CCO3)CC1,/,/,i,/,/,/
COc1ccc(C(=O)Nc2cccc(-c3ccc4nncn4n3)c2)cc1,-2.7%,0.7%,i,5.0%,-9.2%,?
C=C1C(=O)[C@]23C[C@H]1CC[C@H]2[C@]1(C)[C@@H](O)CC[C@@](C)(C(=O)O)[C@H]1C[C@@H]3O,?,-89.1%,/,8.91µM*,?,?
Cc1cnc(NC(=O)COc2cccc3c2OC(C)(C)C3)s1,19.5%,-25.2%,i,-5.4%,-11.3%,6.51µM*
CCc1nc2cc(C(=O)NC3CCOC(C)(C)C3)cc(NC(=O)c3ccccc3OC)c2n1C (stereo unspecified),/,/,i,/,/,/
COc1cccc2cc(C(=O)N3CC(C)OC(C)C3)c(=O)oc12 (stereo unspecified),-18.8%,-25.9%,i,?,-3.0%,8.4%
CC(C)Cc1ccc(C(C)C(=O)OCc2ccccn2)cc1 (stereo unspecified),2.2%,/,i,/,/,/
SMILES,ATXN2 expr inh,HepG2 viability,ATXN viability,TGFb inhibitor,HT1080-NT tox,HT1080 IDH1KD tx
C=C1C(=O)C2=CC1CCC(=O)C1(C)CCC(OC(C)=O)C(C)(C)C1CC2O (stereo unspecified),?,-98.4%,/,2.82µM*,-24.0%,5.8µM*
COC(=O)N1C(=O)[C@@](c2ccccc2)(C2CCCCC2)N1C(=O)OC,?,-28.6%,20µM*,?,?,-22.5%
COc1cc2c(c(OC)c1OC)C(c1ccc3c(c1)OCO3)CC(=O)O2 (stereo unspecified),13.4%,5.7%,i,37.2%,-5.9%,8.2%
CCCC12CN3CC(C)(CN(C1)C3c1ccc(OCc3ccccc3)cc1)C2=O (stereo unspecified),4.7%,-3.2%,i,-16.0%,/,/
O=C(CN1CCOCC1)Nc1ccc(F)cc1,/,3.8%,?,6.3%,8.6%,-1.3%
O=[N+]([O-])c1cncc([N+](=O)[O-])c1Nc1cccc(O)c1,20µM*,-29.4%,/,?,-21.8%,-15.5%
O=C(N/N=C/c1cc([N+](=O)[O-])ccc1O)c1cc(-c2ccccc2)nc2ccccc12,10µM*,-0.6%,?,-16.6%,?,4.11µM*
CC(C)N1CCc2nc(SCC(=O)Nc3cccc(F)c3)[nH]c(=O)c2C1,-0.7%,-8.9%,i,-3.5%,/,/
COc1cc(CN2CCN(Cc3ccc4cc(F)ccc4n3)CC2CCO)cc(OC)c1 (stereo unspecified),-6.1%,-10.1%,i,3.3%,-21.2%,-18.0%
Cc1cccc(/C=C\c2nc3ccccc3c(=O)[nH]2)c1,3.2%,-8.1%,i,2.2%,?,5.8µM*
O=C(NNc1ccnc2cc(Cl)ccc12)C1CCCCC1,?,16.3%,i,-25.8%,3.66µM*,?
N#Cc1ccc(N/N=C/c2cn(-c3ccccc3)nc2-c2ccccc2)c([N+](=O)[O-])c1,-2.6%,-3.5%,i,2.8%,6.7%,13.9%
COc1cccc(/C=N/NC(=O)c2cnccn2)c1O,-18.6%,-44.6%,?,?,?,16.4µM*
CC1(C)CC(NC(=O)c2cccc(S(=O)(=O)N(Cc3ccccc3)c3ccccc3)c2)CC(C)(C)N1,?,14.1µM*,?,?,-2.7%,-1.7%
CCCS(=O)(=O)NCc1c(C)ncc2c1CCN(C(=O)c1cccc(C(F)(F)F)c1)C2,/,/,i,/,/,/
COc1cccc(N2CCN(C(=O)c3cnc4c(-c5ccccc5)c(C)nn4c3C)CC2)c1,/,1.9%,/,20.2%,/,/
O=C1c2ccccc2/C(=C\c2ccc3[nH]ccc3c2)N1c1ccccc1,-4.2%,-2.9%,?,-5.8%,0.9%,-12.3%
Cc1cc(N/N=C/c2cccc(F)c2)nc(NCc2ccccc2)n1,-17.9%,-29.3%,?,?,20.6µM*,16.4µM*
O=C(N/N=C/c1ccc(F)cc1)c1cc(-c2ccco2)nc2ccccc12,-6.7%,-17.7%,?,?,?,16.4µM*
Cc1ccc2nc(NCCN)c3ncc(C)n3c2c1,1.93µM*,/,/,/,/,/
CC(=O)Nc1nc(C)c(-c2csc(Nc3ccc(O)cc3)n2)s1,-17.0%,-10.3%,?,0.0%,?,18.4µM*
O=C1CCN(C(=O)c2cccs2)c2ccccc21,8.7%,-7.1%,?,-3.1%,-1.5%,0.1%

# Assay outcomes from PubChem BioAssay.
